In the library only some 6.5% were active in any assay of this set; here they are far more common.
Vaccinia mCherry = inhibitors of vaccinia virus infection (mCherry reporter signal) | Vaccinia virus mCherry reporter infection, fluorescence | Potency, µM (series often up to 36.5 µM), without a hit: at the top dose activity change, negative = inhibition, most hits filed as inhibitors | actives 0.63% (n = 310,000); calls by dose curve; tested in A549 cells; also: potency is read from the fitted curve at half-maximal effect; nearly all actives have a fitted effect of over 35% in size
HCMV inh = human cytomegalovirus inhibition. HFF cells, HCMV-luciferase reporter, 72 h; active compounds read low. activity change, negative = inhibition, % at 57.5 µM. actives 4.5% (n = 410,000); in the data active = activity change below about -60%; inconclusive = no clear call, values can overlap the other calls; inactive = above about -39%
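Steps: HFFs plated, 16 h 37C; compounds added; HCMV-luciferase added to MOI 1 PFU/cell; 72 h 37C; OneGlo reagent, 5 min room temperature; luminescence read, normalized to controls.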
Vaccinia Venus = vaccinia inhibition (Venus reporter); Vaccinia virus Venus reporter expression, fluorescence; Potency, µM (highest dose often 36.5 µM), without a hit: at the highest dose activity change, negative = inhibition, hits mostly inhibitors; actives 0.46% (n = 330,000); AID 720580; calls by dose curve; tested in A549 cells; also: potency is read from the fitted curve at half-maximal effect; nearly all actives have a fitted effect of over 30% in size
FMDV inh = foot and mouth disease virus antiviral activity | FMDV antiviral cell-based qHTS | Potency, µM (series often up to 57.9 µM), inactives show top-dose activity change, negative = inhibition, usual class: inhibitors | actives 1.2% (n = 410,000) | AID 1159524; calls by dose curve; tested in HEK293T cells; also: read-out not given here; potency is read from the fitted curve at half-maximal effect; nearly all actives have a fitted effect of over 45% in size
LASV entry inh = blocks Lassa virus binding to or entry into cells. Potency, µM (series often up to 37.9 µM), for the others: at the top dose activity change, negative = inhibition, actives largely listed as inhibitors. actives 1.2% (n = 300,000). Lassa virus pseudotype entry inhibition, cell reporter; calls by dose curve; tested in HEK293 cells; also: potency is read from the fitted curve at half-maximal effect; nearly all actives have a fitted effect of over 50% in size
MARV entry inh = inhibitors of Marburg virus binding or cell entry; actives 1.8% (n = 300,000); Marburg virus pseudotyped entry inhibition, cell reporter; AID 540276; Potency, µM (highest dose often 37.8 µM), for the others: at the top dose activity change, negative = inhibition, most hits filed as inhibitors; calls by dose curve; tested in HEK293 cells; also: potency is read from the fitted curve at half-maximal effect
Starred values were filed as active, the others as inactive; i = inactive; ? = inconclusive; nt = no result given; [ ] = dose if it differs, or a comment. % is scaled to controls: 0 for no effect and ±100 for the full control effect.

SMILES | Vaccinia mCherry | HCMV inh | Vaccinia Venus | FMDV inh | LASV entry inh | MARV entry inh
O=C(c1ccc(Oc2ccc(C(F)(F)F)cc2[N+](=O)[O-])cc1)N1CCOCC1 | ? | -83* | -19% | ? | ? | ?
CC(C)CCn1c(Sc2nc3ccccc3s2)nc2c1c(=O)[nH]c(=O)n2C | nt | -26 | nt | 32µM* | ? | ?
OCCNCCCCOc1cccc(Br)c1 | -12% | -32 | -10% | -6% | ? | ?
CCOC(=O)c1ccc(NC(=O)c2cn(-c3ccccc3)nc2-c2ccncc2)cc1 | -10% | -6 | -7% | ? | -25% | 7.1µM*
O=C(Nc1ccc(F)c(Cl)c1)N1CCC(CN2CCOCC2)CC1 | -14% | -11 | -14% | 18% | ? | nt
CCCCOc1ccc(CN2C(=O)C(=O)c3cc(C)ccc32)cc1OC | ? | -1 | ? | -16% | ? | ?
COC(=O)CCC[C@H](C)[C@@H](NS(=O)(=O)c1ccc(C)cc1)C(C)(C)C | nt | -40 | nt | nt | nt | nt
Cc1ccc(-n2nc3cc(C)c(NC(=S)NC(=O)/C=C/c4ccco4)cc3n2)cc1 | -14% | -25 | -4% | 13% | ? | ?
CC(=O)Nc1cccc(NS(=O)(=O)Cc2ccc(Cl)cc2)c1 | -22% | -66* | -8% | 3% | -21% | 1%
COc1ccccc1C(=O)N1CCC(c2noc(-c3ccc(S(=O)(=O)N4CCCC4)cc3)n2)CC1 | -30% | -84* | -25% | ? | -14%[46.1 µM] | -13%[46.1 µM]
COc1ccc(NS(=O)(=O)c2c(F)cc(F)c(Cl)c2F)cc1S(=O)(=O)N1CCCCC1 | 3.5µM* | -26 | 5.6µM* | 16% | 20% | 4%
Cc1ccccc1C1(CC(=O)N2CC3(C)CC2CC(C)(C)C3)CC(=O)N(Cc2cccnc2)C1=O (centres undefined) | -15% | nt | -11% | 12% | nt | nt
CC(C)=CCC/C(C)=C/CNC(=O)C[C@H]1C[C@H](C(=O)N(C(C)C)C(C)C)[C@@]2(C)c3[nH]c4ccc(Cl)cc4c3CCN2C1=O | ? | 7 | ? | ? | nt | nt
CN(C)Cc1c(C(=O)N/N=C/c2cccc(OCc3c(F)cccc3Cl)c2)nnn1-c1nonc1N | nt | -86* | nt | ? | nt | nt
CCCN(CCC)CCNC(=O)Cn1cnc2sc(C)c(S(=O)(=O)N3CCN(c4ccccc4OC)CC3)c2c1=O | -10% | -3 | -15% | 0% | 24%[46.1 µM] | 3%[46.1 µM]
O=[N+]([O-])c1cc(/C=N/O)ccc1SCc1ccccc1 | nt | -66* | nt | 7% | 12% | 7%
O=[N+]([O-])c1cc(-c2nc(-c3ccccc3)no2)ccc1N1CCCC1 | -25% | -80* | ? | -12% | 8%[46.1 µM] | -6%[46.1 µM]
CC1=CC(C)(C)Nc2ccc(OC(=O)CN3C(=O)c4cccc5cccc(c45)C3=O)cc21 | -5% | -78* | 19% | ? | -3% | -20%
Cc1ccc(S(=O)(=O)N2CCN(c3nc(-c4ccncc4)nc4ccccc34)CC2)cc1 | -15% | nt | -10% | nt | nt | nt
c1ccc(Cc2nnc3sc(-c4ccncc4)nn23)cc1 | nt | ? | nt | -6% | -1% | 0%
CC(=O)c1ccc(N/N=C(/C(N)=O)C2=NC(C)(C)Cc3ccccc32)cc1 | ? | ? | ? | 0% | 2.9µM* | 3.3µM*
CCN(CC)CCNC(=O)CSc1c2c(nc3cc(Cl)ccc13)CCCC2 | -2% | -99* | -16% | ? | nt | nt
O=C1NC(c2cc3ccccc3nc2Cl)Nc2ccccc21 (centres undefined) | -14% | 25 | -11% | ? | ? | 7%
COC(=O)C1=C(C)N(Cc2ccccc2)C(=NCCc2ccccn2)NC1c1cccc(F)c1 (centres undefined) | nt | nt | nt | nt | nt | -21%[14.2 µM]
Cc1ccc(C)c(OCCn2cc(C(=O)O)c3ccccc32)c1 | i | 8 | -10% | -15% | 1%[46.1 µM] | 4%[46.1 µM]
CC(=O)c1c(C)[nH]c(C(=O)OCC(=O)N2CCN(S(=O)(=O)c3ccc(C)cc3C)CC2)c1C | -11% | 30 | ? | 20µM* | ? | -28%
Cc1nc2c(-c3ccccc3)c[nH]n2c(=O)c1Cc1ccccc1 | i | -99* | -21% | -8% | ? | 9.2µM*
CCC(C)N1C(=O)/C(=C\c2ccc(N3CCCCCC3)cc2)C(=O)NC1=S (centres undefined) | 0% | 40 | 2% | ? | 25% | 4%

High-throughput results: PubChem BioAssay, National Center for Advancing Translational Sciences (NCATS)
